Measured values published in PubChem BioAssay (Tox21).
Results filed as inconclusive are left out. Active and inactive are the calls of the source. Unless noted, calls come from the whole dose curve; as a rule, active = well fitted curve in the direction sought with a large enough effect in the repeat runs; inconclusive = weak or mixed curves; inactive = no such curve, though single readings can be large; an effect the other way counts as inactive or inconclusive.

Tests used:
[1] = qHTS assay to identify small molecule agonists of the NFkB signaling pathway - cell viability counter screen (AID 1159515; calls by dose curve; note: series mostly up to about 61 µM; nearly all actives have a fitted effect of over 55% in size)
Summary of the method: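 Cells are seeded (2,000 NFkB-bla ME-180 per well), rested overnight, and dosed with DMSO-dissolved compounds for 5 hr at 37 C. Viability is then read by CellTiter-Glo luminescence after 30 min at room temperature.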

[2] = qHTS assay to identify small molecule agonists of the endoplasmic reticulum stress response signaling pathway (AID 1159516; active = well fitted activation curve with a large enough effect in the signal ratio in the repeat runs, not every such curve was filed as active; the % refers to the signal ratio)
Summary of the method: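 Cells are seeded at 1,500 per well and incubated overnight. Compounds in DMSO are added for 5 hr at 37 C, then beta-lactamase FRET substrate for 2 hr at room temperature, and fluorescence at 460 and 530 nm is measured.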

[3] = qHTS assay to identify small molecule agonists of the endoplasmic reticulum stress response signaling pathway - cell viability counter screen (AID 1159517; calls by dose curve;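 note: HeLa cells carrying an ER stress response element beta-lactamase reporter; series mostly up to about 61 µM; nearly all actives have a fitted effect of over 50% in size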)
Summary of the method: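 In parallel with the ESRE reporter read, cytotoxicity was scored by CellTiter-Glo luminescence (30 min, room temperature) on HeLa ESRE-bla cells dosed for 5 hr.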

[4] = qHTS assay to identify small molecule antagonists of the retinoid-related orphan receptor gamma (ROR-gamma) signaling pathway - cell viability counter screen (AID 1159520); note: nearly all actives have a fitted effect of over 50% in size
Summary of the method: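 Tet-on ROR gamma CHO cells were given compounds for 2 hr, then doxycycline hyclate at 1 uM final, and incubated 16 hr at 37 C. Viability was measured as ATP content by CellTiter-Glo luminescence.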

[5] = target: Nuclear receptor ROR-gamma (Homo sapiens) (UniProt P51449); experiment: qHTS assay to identify small molecule antagonists of the retinoid-related orphan receptor gamma (ROR-gamma) signaling pathway (AID 1159521;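 note: CHO cells with doxycycline inducible ROR-gamma driving an RORE luciferase reporter; top concentration of the series differs between compounds; nearly all actives have a fitted effect of over 50% in size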)
Summary of the method: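 Tet-on ROR-gamma CHO cells with ROR response element-luciferase reporter; compounds added 2 hr before 1 uM doxycycline induction, then 16 hr at 37 C. Antagonism scored as decreased ONE-Glo luminescence.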

[6] = qHTS assay to identify small molecule agonists of the AP-1 signaling pathway - cell viability counter screen (AID 1159525; calls by dose curve; note: nearly all actives have a fitted effect of over 55% in size)
Summary of the method: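 Same-well cytotoxicity counter screen of the Tox21 10K library in ME-180 cells. The readout is ATP-dependent luminescence after 5 h compound treatment. Data are normalised to DMSO and tetra n-octyl ammonium bromide controls.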

[7] = qHTS assay to identify small molecule agonists of the AP-1 signaling pathway (AID 1159526; calls by dose curve)
[8] = target: Retinoic acid receptor RXR-alpha (Homo sapiens) (UniProt P19793); experiment: qHTS assay to identify small molecule agonists of the RXR signaling pathway (AID 1159527; calls by dose curve; note: nearly all actives have a fitted effect of over 35% in size)
Summary of the method: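 GeneBLAzer RXR-alpha-UAS-bla HEK 293T cells in 2% charcoal-stripped FBS medium were exposed to compounds for 16 hr at 37 C in agonist mode. Beta-lactamase reporter read as 460/530 nm FRET ratio after 2 hr substrate loading.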

[9] = qHTS assay to identify small molecule agonists of the RXR signaling pathway - cell viability counter screen (AID 1159529); note: series mostly up to about 77 µM; nearly all actives have a fitted effect of over 50% in size
Summary of the method: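 RXR-alpha-UAS-bla HEK 293T cells in medium with 2% charcoal-stripped FBS were pre-incubated 5 hr, then compound-treated 16 hr at 37 C. Viability was read by CellTiter-Glo luminescence in the same wells as the beta-lactamase assay, with tetraoctyl ammonium bromide as positive control.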

[10] = qHTS assay to identify small molecule antagonists of the retinoid acid receptor (RAR) signaling pathway - cell viability counter screen (AID 1159551); note: nearly all actives have a fitted effect of over 35% in size
Summary of the method: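 Cells (C3RL4) are plated, incubated overnight, dosed with compound in DMSO, then given retinol at 1 uM final. After 6 h at 37 C, CellTiter-Glo is added and luminescence read following 30 min at room temperature.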

[11] = qHTS assay to identify small molecule antagonists of the retinoic acid receptor (RAR) signaling pathway (AID 1159552; note: nearly all actives have a fitted effect of over 50% in size)
Summary of the method: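 Retinol signaling pathway inhibitors screened in C3RL4 RARE-luciferase reporter cells seeded overnight at 37 C, then compounds added with 1 uM (final) retinol as pathway substrate. After 6 hr at 37 C, luciferase luminescence read after 30 min at room temperature.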

[12] = qHTS assay to identify small molecule agonists of the retinoic acid receptor (RAR) signaling pathway (AID 1159553)
Summary of the method: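 Seed C3RL4 reporter cells at 1,000 per well and incubate overnight at 37 C. Add compounds in DMSO, incubate 6 hr. Add luciferase reagent, wait 30 min at room temperature, read luminescence.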

[13] = qHTS assay to identify small molecule antagonists of the estrogen related receptor (ERR) signaling pathway from Tox21 library - cell viability counter screen (AID 1224834); note: nearly all actives have a fitted effect of over 30% in size
Summary of the method: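 ERR cells, 2,000/well; 6 h settle at 37 C/5% CO2; pin-tool compound transfer in DMSO; 17.5 h at 37 C; CellTiter-Fluor, 30 min; fluorescence intensity.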

[14] = target: Luciferin 4-monooxygenase (Photinus pyralis) (UniProt P08659); experiment: qHTS assay to identify small molecule inhibitors of firefly luciferase (AID 1224835); note: series mostly up to about 120 µM; nearly all actives have a fitted effect of over 25% in size
Summary of the method: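 Biochemical qHTS: compounds run as interplate titrations against purified firefly enzyme, with D-luciferin and ATP each at its KM concentration. Light output recorded by CCD imaging.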

[15] = qHTS assay to identify small molecule agonists of the constitutive androstane receptor (CAR) signaling pathway - cell viability counter screen (AID 1224836); note: series mostly up to about 92 µM; nearly all actives have a fitted effect of over 45% in size
Summary of the method: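 HepG2 cells stably carrying hCAR and a CYP2B6-2.2kb reporter; 15-concentration compounds plus PK11195 (final 0.75 uM), 23 hr at 37 C/5% CO2. Viability read by CellTiter-Fluor fluorescence.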

[16] = qHTS assay to identify small molecule antagonists of the constitutive androstane receptor (CAR) signaling pathway - cell viability counter screen (AID 1224837); note: series mostly up to about 92 µM; nearly all actives have a fitted effect of over 45% in size
Summary of the method: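 Viability was measured with CellTiter-Fluor in a HepG2 line carrying stably transfected hCAR and a CYP2B6-2.2kb construct. Cells were exposed for 23 hr at 37 C to 15 compound concentrations with 50 nM CITCO as agonist.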

[17] = qHTS assay to identify small molecule antagonists of the estrogen related receptor signaling pathway with the pleiotropic PPARgamma coactivator (PGC) from Tox21 10K library - cell viability counter screen (AID 1224840; active = well fitted cell-killing curve with a large enough effect in the repeat runs, not every such curve was filed as active; note: nearly all actives have a fitted effect of over 40% in size)
Summary of the method: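 Multiplexed viability counter screen in the PGC/ERR cell line: cells treated with DMSO-dissolved compounds for 17.5 hours at 37 C, then viability measured as CellTiter-Fluor fluorescence.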

[18] = qHTS assay to identify small molecule antagonists of the vitamin D receptor (VDR) signaling pathway - cell viability counter screen (AID 743225); note: nearly all actives have a fitted effect of over 50% in size
Summary of the method: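 VDR-UAS-bla HEK 293T cells were plated and incubated 4 h at 37C, then dosed with compound plus 3 nM (final) 1-alpha,25-dihydroxyvitamin D3 for 16 h. After the 2 h beta-lactamase read, viability in the same wells was read as CellTiter-Glo luminescence after 30 min at room temperature.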

[19] = target: Nuclear receptor subfamily 1 group I member 3 (Homo sapiens) (UniProt Q14994); experiment: qHTS assay to identify small molecule agonists of the constitutive androstane receptor (CAR) signaling pathway (AID 1224839); note: series mostly up to about 92 µM; nearly all actives have a fitted effect of over 15% in size
Summary of the method: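 HepG2 cells stably co-transfected with hCAR and a CYP2B6-2.2kb luciferase reporter; compounds at 15 concentrations with 0.75 uM PK11195 present. After 24 hr at 37 C, luciferase read by ONE-Glo luminescence.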

[20] = target: Nuclear receptor subfamily 1 group I member 3 (Homo sapiens) (UniProt Q14994); experiment: qHTS assay to identify small molecule antagonists of the constitutive androstane receptor (CAR) signaling pathway (AID 1224838);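 note: HepG2 cells stably expressing hCAR with CYP2B6 luciferase reporter stimulated by CITCO; nearly all actives have a fitted effect of over 40% in size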
Summary of the method: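 Antagonist mode used CITCO at a final 50 nM to activate CAR in human hepatoma HepG2 cells carrying stable hCAR and a 2.2 kb CYP2B6 promoter-luciferase construct. Compounds were tested at 15 concentrations over 24 h, with luminescence as the end point.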

Measured: Potency

Sequence of Luciferin 4-monooxygenase (Photinus pyralis) (P08659 whole entry, looked up): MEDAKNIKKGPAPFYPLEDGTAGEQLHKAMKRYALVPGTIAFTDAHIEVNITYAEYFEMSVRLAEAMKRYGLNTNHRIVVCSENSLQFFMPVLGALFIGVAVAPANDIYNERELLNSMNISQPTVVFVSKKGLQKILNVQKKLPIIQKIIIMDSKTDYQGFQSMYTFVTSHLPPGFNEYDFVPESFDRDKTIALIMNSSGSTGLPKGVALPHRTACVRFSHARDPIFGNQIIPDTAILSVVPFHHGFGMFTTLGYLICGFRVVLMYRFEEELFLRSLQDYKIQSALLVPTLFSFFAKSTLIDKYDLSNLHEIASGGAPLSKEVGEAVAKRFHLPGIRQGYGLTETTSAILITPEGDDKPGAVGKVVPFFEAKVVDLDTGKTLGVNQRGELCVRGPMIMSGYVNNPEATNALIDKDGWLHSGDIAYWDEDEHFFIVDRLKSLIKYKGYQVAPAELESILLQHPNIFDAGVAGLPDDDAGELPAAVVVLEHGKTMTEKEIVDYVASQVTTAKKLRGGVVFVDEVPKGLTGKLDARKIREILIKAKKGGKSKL
Sequence of Retinoic acid receptor RXR-alpha (Homo sapiens) (P19793 whole entry, looked up): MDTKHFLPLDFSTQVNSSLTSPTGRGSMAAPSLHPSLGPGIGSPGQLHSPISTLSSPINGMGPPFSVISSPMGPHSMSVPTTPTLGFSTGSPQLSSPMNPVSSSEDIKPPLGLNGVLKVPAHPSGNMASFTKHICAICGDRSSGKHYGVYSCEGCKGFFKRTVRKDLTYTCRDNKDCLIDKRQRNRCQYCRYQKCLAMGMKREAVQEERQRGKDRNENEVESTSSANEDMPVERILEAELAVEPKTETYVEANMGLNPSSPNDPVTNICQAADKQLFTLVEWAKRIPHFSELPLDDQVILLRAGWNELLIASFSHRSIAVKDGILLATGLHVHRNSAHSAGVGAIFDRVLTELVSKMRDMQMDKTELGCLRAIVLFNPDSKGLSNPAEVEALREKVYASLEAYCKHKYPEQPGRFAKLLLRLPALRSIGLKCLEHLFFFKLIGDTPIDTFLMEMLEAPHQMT
Sequence of Nuclear receptor subfamily 1 group I member 3 (Homo sapiens) (Q14994 whole entry, looked up): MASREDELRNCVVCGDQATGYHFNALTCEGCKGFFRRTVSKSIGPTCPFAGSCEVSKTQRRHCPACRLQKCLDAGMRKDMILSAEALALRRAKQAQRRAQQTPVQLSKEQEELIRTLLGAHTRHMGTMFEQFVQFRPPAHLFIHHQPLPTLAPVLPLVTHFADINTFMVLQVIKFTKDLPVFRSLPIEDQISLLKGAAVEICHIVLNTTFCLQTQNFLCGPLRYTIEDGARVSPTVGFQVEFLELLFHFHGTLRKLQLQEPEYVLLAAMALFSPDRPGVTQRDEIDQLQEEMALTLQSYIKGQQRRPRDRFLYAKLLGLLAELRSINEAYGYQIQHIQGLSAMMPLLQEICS

COC(=O)/C=C(\C)CCC=C(C)C
not listed: [18] | [19] | [20]
inactive: all other assays above

COc1cnc(NS(=O)(=O)c2ccc(N)cc2)nc1
not listed: [20]
inactive: all other assays above

COC(=O)N/N=C/c1c[n+]([O-])c2ccccc2[n+]1[O-]
not listed: [15] | [19]
inactive: all other assays above

Cc1ccccc1OCC(=O)O
not listed: [15]
inactive: all other assays above

COC(=O)c1ccccc1Cl
not listed: [15]
inactive: all other assays above

COC(=O)c1c(C)cc(O)c(C)c1O
not listed: [19]
inactive: all other assays above

CN1C(CCl)Nc2cc(Cl)c(S(N)(=O)=O)cc2S1(=O)=O (centres undefined)
not listed: [15]
inactive: all other assays above

N=C(N)N
not listed: [15]
inactive: all other assays above
